Experimental data: publication PMC4336329 (PLoS ONE, 2015)
Screen size: about 310,000 compounds; about 14,000 (4.5%) showed an effect of 50% or more. The effect is printed as a negative number. This excerpt belongs to a sample that is enriched for strong results.

biological target: human ether-à-go-go-related gene (hERG) potassium channel (human, UniProt Q12809); test: primary screen, population patch clamp on CHO cells stably expressing hERG; higher = less effect of the substance
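Also: peak tail current of the secondary pulse compared with the same well before compound.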

human ether-à-go-go-related gene (hERG) potassium channel, sequence (Q12809 whole entry, looked up): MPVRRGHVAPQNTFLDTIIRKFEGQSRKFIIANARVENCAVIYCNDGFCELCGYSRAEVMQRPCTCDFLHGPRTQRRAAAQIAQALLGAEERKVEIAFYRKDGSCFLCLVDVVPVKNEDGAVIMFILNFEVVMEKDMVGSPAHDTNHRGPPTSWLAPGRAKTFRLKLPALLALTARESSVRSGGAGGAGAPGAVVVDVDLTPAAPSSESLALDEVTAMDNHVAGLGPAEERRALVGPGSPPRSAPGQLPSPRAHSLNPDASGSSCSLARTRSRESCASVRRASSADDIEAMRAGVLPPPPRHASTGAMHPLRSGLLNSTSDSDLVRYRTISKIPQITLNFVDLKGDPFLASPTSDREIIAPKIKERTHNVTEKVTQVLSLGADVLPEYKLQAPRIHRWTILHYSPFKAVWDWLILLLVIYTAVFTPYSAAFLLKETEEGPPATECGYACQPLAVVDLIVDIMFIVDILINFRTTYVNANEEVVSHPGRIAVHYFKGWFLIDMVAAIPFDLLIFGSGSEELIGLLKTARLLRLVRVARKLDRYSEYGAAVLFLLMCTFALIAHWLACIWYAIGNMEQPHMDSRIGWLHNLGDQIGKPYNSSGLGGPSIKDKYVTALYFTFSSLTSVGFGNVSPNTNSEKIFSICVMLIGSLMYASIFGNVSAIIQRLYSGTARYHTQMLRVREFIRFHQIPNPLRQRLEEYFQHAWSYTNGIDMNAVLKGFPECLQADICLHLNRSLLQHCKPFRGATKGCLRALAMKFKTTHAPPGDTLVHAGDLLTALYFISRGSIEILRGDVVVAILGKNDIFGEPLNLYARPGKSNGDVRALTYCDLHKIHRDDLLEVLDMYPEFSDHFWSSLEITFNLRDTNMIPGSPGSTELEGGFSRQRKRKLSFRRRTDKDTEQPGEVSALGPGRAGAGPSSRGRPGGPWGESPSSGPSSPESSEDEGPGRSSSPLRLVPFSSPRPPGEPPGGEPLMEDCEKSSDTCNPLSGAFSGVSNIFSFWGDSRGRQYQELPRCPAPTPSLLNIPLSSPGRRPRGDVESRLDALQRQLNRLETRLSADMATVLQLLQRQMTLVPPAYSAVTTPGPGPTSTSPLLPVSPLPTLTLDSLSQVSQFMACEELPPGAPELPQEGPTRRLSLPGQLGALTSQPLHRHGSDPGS

In order of falling “hERG current change (%, negative = inhibition) at 10uM” value:
1. COCCCNC(=O)c1cc(-c2cccnc2)nc2ccc(S(=O)(=O)N3CCCCCC3)cc12  30.6%
2. O=C(CCN1C(=O)C2C3C=CC(C3)C2C1=O)Nc1ccccc1 (centres unmarked)  21.1%
3. CC(C)(C)c1nc2c(Br)cc(Br)cc2c(=O)o1  18.9%
4. CCN(C(=O)c1nn(-c2ccc(OC)cc2)c(=O)c2c1c1ccccc1n2C)c1ccc(OC)cc1  18.3%
5. COc1ccc(S(=O)(=O)n2cnc3ccccc32)cc1.Cl  13.4%
6. CCOCCCNC(=O)c1cc(-c2cccnc2)nc2ccc(S(=O)(=O)N3CCC(C)CC3)cc12  12.9%
7. O=C(Nc1ccc(Cl)cc1F)C1CC1c1ccccc1 (centres unmarked)  12.6%
8. CCOc1ccccc1NC(=O)COC(=O)c1cc[n+]([O-])cc1  12.3%
9. OCC[C@H]1C[C@H](O)[C@@H](O)[C@]2(CCc3ccccc3O2)O1  6.41%
10. COC(=O)CN(c1ccccc1)S(=O)(=O)c1ccccc1  4.04%
11. Cn1c(=O)n(CC(=O)N2CCOCC2)c2ccccc21  3.76%
12. CS(=O)(=O)c1ccc(-c2cccc(NC(=O)c3ccc(Br)o3)c2)nn1  3.74%
13. Cc1ccc(C2OC(=O)C=C2c2ccccc2)cc1 (centres unmarked)  3.71%
14. Cc1ccc2c(c1)nnc1nnc(SCC(=O)O)n12  3.45%
15. O=S(=O)(c1ccc(S(=O)(=O)n2cnc3ccccc32)cc1)N1CCCCCC1  3.15%
16. COc1ccc(C)cc1NC(=O)C(Sc1nnc(Nc2cc(C)ccc2OC)s1)c1ccccc1 (centres unmarked)  0.631%
17. COc1ccc(C(=O)NNC(=O)C23CC4CC(CC(C4)C2)C3)cc1OC  0.327%
18. Cc1c(Cl)cccc1NC(=O)NN1CCN(C)CC1  -0.937%
19. Cn1c(=O)c2c(ncn2CC(=O)OCC(=O)NC(c2ccccc2)c2ccccc2)n(C)c1=O  -2.22%
20. O=S(=O)(c1ccccc1C(F)(F)F)N1CCN(S(=O)(=O)c2ccccc2C(F)(F)F)CC1  -2.32%
21. Cc1noc(C)c1S(=O)(=O)N1CCC(C(=O)O)CC1  -3.88%
22. CC(C)(C)c1ccc(Cn2nnc3c(=O)[nH]c(C4CCN(C(=O)Cc5cccs5)CC4)nc32)cc1  -4.81%
23. Cc1nnc2ccc(-c3cccc(NC(=O)c4ccco4)c3)nn12  -5.08%
24. O=[N+]([O-])c1cccc(N(CC2CO2)S(=O)(=O)c2ccccc2)c1 (centres unmarked)  -5.4%
25. O=C(c1ccco1)N1CCCC(c2nc3c(nnn3Cc3ccccc3)c(=O)[nH]2)C1 (centres unmarked)  -8.47%
26. COc1cccc(-n2ccnc2SCC(=O)N2CCCc3ccccc32)c1  -10%
27. COC(=O)c1sccc1NC(=O)c1csc2c1CCCC2  -10.9%
28. Cc1ccc(NC2c3ccccc3C(=O)N2CCN2CCOCC2)cc1 (centres unmarked)  -12.9%
29. Cc1ccc([N+](=O)[O-])cc1Nc1nc(N2CCOCC2)nc(N2CCOCC2)n1  -13.5%
30. Cc1nnc2ccc(-c3ccc(NC(=O)c4ccc(Cl)nc4)cc3)nn12  -15%
31. Cc1nnc2ccc(-c3cccc(NS(C)(=O)=O)c3)nn12  -17.1%
32. COc1ccc(CCNC(=O)C2CC2)cc1OC  -18.3%
33. Fc1ccccc1Nc1ncnc2c1nnn2Cc1ccccc1  -20%
34. Cn1cccc1C(=O)OCc1csc(-c2ccccc2)n1  -20.9%
35. O=C(c1ccccc1Cl)N1CCC(c2nc3c(nnn3Cc3ccco3)c(=O)[nH]2)CC1  -22.1%
36. COc1ccc(NC(=O)N2CCC(n3cnc4ccccc43)CC2)cc1  -28.5%
37. Cc1nonc1C(=O)N/N=C/c1ccc(O)c(O)c1  -29.7%
38. O=C(c1ccccc1)N1CCC(c2nc3c(nnn3Cc3ccco3)c(=O)[nH]2)CC1  -32.2%
39. COCCNC(=O)c1cc(-c2ccncc2)nc2ccc(S(=O)(=O)N3CCOCC3)cc12  -32.3%
40. O=C(Cc1cccs1)N1CCCC(c2nc3c(nnn3Cc3ccc(F)cc3)c(=O)[nH]2)C1 (centres unmarked)  -35.1%
41. CCCCN(C)CCNC(=O)c1cc(-c2cccnc2)nc2ccc(S(=O)(=O)N3CCC(C)CC3)cc12  -35.5%
42. O=C(c1ccco1)N1CCCC(c2nc3c(nnn3Cc3ccc(Cl)cc3Cl)c(=O)[nH]2)C1 (centres unmarked)  -36.1%
43. O=C(c1cccs1)N1CCCC(c2nc3c(nnn3Cc3cccc(Cl)c3)c(=O)[nH]2)C1 (centres unmarked)  -36.6%
44. O=C(Cc1cccs1)N1CCC(c2nc3c(nnn3Cc3ccc(F)cc3)c(=O)[nH]2)CC1  -38.9%
45. CCn1c(N2CCN(S(=O)(=O)c3ccccc3C(F)(F)F)CC2)nc2ccccc21.Cl  -39.6%
46. O=S(=O)(c1ccc(F)cc1)N1CCC(n2cnc3ccccc32)CC1  -39.7%
47. Cc1noc(C)c1S(=O)(=O)N1CCC(C(=O)c2ccccc2)CC1  -43%
48. O=C(c1ccco1)N1CCCC(c2nc3c(nnn3Cc3cccc(Cl)c3)c(=O)[nH]2)C1 (centres unmarked)  -54.5%
49. O=C(Cc1cccs1)N1CCCC(c2nc3c(nnn3Cc3cccc(Cl)c3)c(=O)[nH]2)C1 (centres unmarked)  -55.6%
50. O=C(Cc1cccs1)N1CCC(c2nc3c(nnn3Cc3ccccc3)c(=O)[nH]2)CC1  -56%
51. Cc1nnc2ccc(-c3cccc(NC(=O)c4ccc(Cl)nc4)c3)nn12  -56.7%
52. O=S(=O)(c1ccccc1C(F)(F)F)N1CCC(n2cnc3ccccc32)CC1  -60.5%
53. COCCNC(=O)c1cc(-c2ccccn2)nc2ccc(S(=O)(=O)N3CCC(C)CC3)cc12  -61.8%
54. O=S(=O)(c1ccccc1)N1CCC(n2cnc3ccccc32)CC1  -64%
55. COc1ccc(S(=O)(=O)N2CCC(n3cnc4ccccc43)CC2)cc1  -64.9%
56. CCN(CC)CCNC(=O)c1cc(-c2cccnc2)nc2ccc(S(=O)(=O)N3CCC(C)CC3)cc12  -65.1%
57. Cc1ccc(C(=O)C2CCN(S(=O)(=O)c3c(C)noc3C)CC2)cc1  -67.3%
58. O=C(c1ccc(Cl)cc1Cl)N1CCC(c2nc3c(nnn3Cc3ccco3)c(=O)[nH]2)CC1  -69%
59. Cc1nnc2ccc(-c3cccc(NC(=O)c4ccc(Br)o4)c3)nn12  -75.8%
